Assay outcomes: PubChem BioAssay, National Center for Advancing Translational Sciences (NCATS)
The full list was thinned out, with hits kept by preference.
Pf Dd2 inh = blocks in vitro growth of P. falciparum Dd2; P. falciparum Dd2 growth, SYBR Green, 72 h; Potency, µM (titrated, usually from 28.9 µM), for the others: at the highest dose activity, negative = inhibition, usual class: inhibitors; 4.3% of 120,000 active; AID 1347417; active means well fitted inhibition curve with a large enough effect;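 further: plate controls were DMSO vehicle for no effect and reference drug for full effect; nearly all actives have a fitted effect of over 65% in size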
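Infected erythrocytes (Dd2, 0.3% parasitemia, 2.5% hematocrit final) are added to compound in RPMI-1640/Albumax II medium, grown 72 h at 37C in low oxygen, then lysed with saponin/Triton-X containing SYBR Green and read by fluorescence.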
An asterisk follows results filed as active; i = inactive; [ ] = another dose, or the depositor's remark. Potency means the concentration at half of the fitted maximal effect.

SMILES	Pf Dd2 inh
O=C1OCC2=C1C(c1ccc(Cl)cc1)NC(=O)N2CC(=O)N1CCC(Cc2ccccc2)CC1 (stereo not given)	i
O=C(CCc1nc(-c2cccs2)no1)Nc1ccc([N+](=O)[O-])cc1	11µM*
CC(C)COC(=O)/C(C#N)=C\c1ccc(-c2ccccc2Cl)o1	1.1µM*
C=CCN(C)C(=O)C[C@@H]1c2nc(NC(=O)c3ccco3)sc2C[C@@H]2[C@](C)(CO)[C@H](O)CC[C@]21C	i
COC(=O)c1ccc2nc(C[C@@H]3C[C@@H](C(C)C)[C@H](CNC4CCOCC4)C=C3C)[nH]c2c1	-20%
CCc1ccccc1NC(=O)Cn1c(-c2ccc(F)cc2)nc(C)c(CCO)c1=O	-11%
CCOc1cc(=O)n2c(c1C(=O)NCCCN1CCCc3ccccc31)CCCCC2	-19%
COCC(=O)N1CCC(O)(c2csc(CN3CCc4ccccc4C3)n2)CC1	i
CC(C)c1nccn1CCCNC(=O)c1ccc(NC2CCC(O)CC2)nc1 (stereo not given)	i
Cc1ccc(CN2C(=O)OC(c3cccc(NC(=O)Cc4ccccc4)c3)C2C(=O)N2CCCC2)cc1 (stereo not given)	-15%
Cc1ccc(-n2ncc(C(=O)NCc3ccco3)c2C2CCN(C(=O)OC(C)(C)C)CC2)cc1C	11µM*
CC1=C[C@@H](CNC(=O)CC2(CC(=O)O)CCCC2)[C@H](C(C)C)C[C@H]1Cc1nc2ccccc2n1C	i
O=C(c1ccccc1)N1CCC2(CC1)N=C(c1ccc(Cl)cc1)NO2	i
CC(=O)N1CCC2(CC1)CN(C(=O)C1CCN(C)CC1)Cc1ccccc1O2	2%
COCCNc1nc2c(S(=O)(=O)c3ccccc3)nnn2c2ccc(Cl)cc12	i
COc1ccc(CN2CCC3(Cc4ccccc4CNC3=O)C2)cc1F (stereo not given)	-21%
Cc1cnc(C(=O)N2C[C@@H](Oc3ccccc3)C[C@H]2C(=O)N2CCCC2)cn1	i
O=C(CN1C(=O)C2(SCC(=O)N2c2ccccc2)c2ccccc21)NCc1ccccc1 (stereo not given)	-14%
COC1C(=O)N(C2CCN(C(=O)c3cnc(C)cn3)CC2)C12CCOCC2 (stereo not given)	8%
COC(C)(C)C(=O)N1CCN(c2nc(-c3ccccc3)nc3c2CCC3)CC1	i
CN1CC(=O)N(c2ccc([N+](=O)[O-])cc2)Cc2c1ncnc2N1CCN(c2ncccn2)CC1	-3%
O=C(c1cccs1)N1CC[C@@H]2[C@@H](CCC(=O)N2CCc2cnc[nH]2)C1	-5%
Cc1nnnn1-c1cccc(-c2nc(Cc3cccs3)nn2CCO)c1	-2%
Cc1ccc(-n2ncc(C(=O)N3CCN(c4ccccc4F)CC3)c2C2CCN(C(=O)OC(C)(C)C)CC2)cc1C	3%
O=c1oc2c3c(ccc2c2ccccc12)OCN(Cc1cccc(Cl)c1)C3	10µM*
SMILES	Pf Dd2 inh
CNC(=O)[C@@H]1CNC[C@H]1c1n[nH]c(C)n1	-19%
O=C(c1cccc(O)c1)N1CCC(CO)(CN2CCCC2)CC1	-1%
CN1C[C@@H](NC(=O)COc2ccccc2)C[C@H]1c1nc(-c2cccnc2)no1	-4%[44.1 µM]
O=C(c1ccc2c(c1)CC(=O)N2Cc1ccccc1)N1CCN(C2CCCCC2)CC1	1.4µM*
O=C(NC1C[C@H]2CC[C@@H](C1)N2C(=O)c1ccc(C(F)(F)F)cc1)c1ccncc1 (stereo not given in full)	-21%
CCCNC(=O)N1CCCCCCNC(=O)[C@@H]2C[C@@H](c3nc(-c4cccnc4)no3)C[C@@H]21	i
O=C1Nc2ccc(Br)cc2C(=O)N2CCN(C(=O)c3cccc(F)c3)C[C@H]12	-18%[44.1 µM]
COc1ccc(CN2CCCC(c3nn(-c4ccc(Cl)cc4)c(=O)[nH]3)C2)cc1 (stereo not given)	i
COc1cccc(CN2CCCC3(C2)NC(=O)c2ccccc2O3)c1 (stereo not given)	16µM*
Cc1ccccc1CN1CC[C@@H]2OCC(=O)N(Cc3cccc(C(N)=O)c3)[C@H]2CC1	-4%[44.1 µM]
CC(=O)NC1(C)CCN(Cc2cccc(-c3cccc(Cl)c3)c2)C1 (stereo not given)	-14%[44.1 µM]
COc1ccccc1C(=O)N1CCN(Cc2cc(=O)oc3cc(C)ccc23)CC1	-4%
CCOc1cc(CN2CCC(C(Cc3ccccc3F)N(C)C(=O)c3cccs3)CC2)ccc1O (stereo not given)	4µM*
O=C(O)C[C@@H]1CCN(C(=O)C2CCC2)C[C@@H]1CCN1CCC(n2c(=O)[nH]c3ccccc32)CC1	12%
Cc1noc(Cn2c(=O)c3cc4c(cc3n(CC(=O)Nc3ccc(C(C)C)cc3)c2=O)OCO4)n1	13µM*
COc1ccc(Nc2cc(C)nc3c(C)c(C)ccc23)cc1	-15%
COc1cccc(CC(=O)N2CCCC(c3nc(C4CCOCC4)no3)C2)c1 (stereo not given)	29%
O=C1COCC2(CN1Cc1cccc(OC(F)(F)F)c1)CN(C(=O)c1cccs1)C2	i
CCOc1ccc2[nH]c(=O)c(CN(C)CC3CCN(C)C3)cc2c1 (stereo not given)	-8%
CCN(CC)CCNC(=O)c1ccc2c(c1)N(S(C)(=O)=O)CC2	24%
CCCc1cnc2c(c1SCc1cccc(C)c1)c(=O)n(C)c(=O)n2C	11µM*
OC1Cc2ccccc2C12CCN(Cc1cn(-c3ccccc3)nn1)CC2 (stereo not given)	-12%
